# Laboratory results taken from PubChem BioAssay (Tox21).
# Values joined by “and” are separate entries in the source; they are usually repeats but may differ in a detail not shown here. Equal values may be shown once. More than one record can exist for a structure, and the calls need not agree. Active and inactive are the calls of the source. Where a call stands in place of a potency, no number is given. Unless noted, calls follow the shape of the dose curve; as a rule, active = well fitted curve in the direction sought with a large enough effect in the repeat runs; inconclusive = weak or mixed curves; inactive = no such curve, though single readings can be large; an effect the other way counts as inactive or inconclusive.
# Legend:
# [1] = qHTS assay to identify small molecule antagonists of the thyroid receptor (TR) signaling pathway (AID 743065); also: nearly all actives have a fitted effect of over 55% in size; also: potency is read from the fitted curve at half-maximal effect
# Procedure, shortened: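 Antagonism measured as loss of luciferase signal in GH3 cells stably carrying a TRE-luciferase reporter, co-treated with compound and T3 (1 nM final) for 23.5 h at 37 C. Viability was read in the same well by CellTiter-Fluor.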
# [2] = test system: thyroid hormone receptor (rat, GH3 cells); test: qHTS assay to identify small molecule agonists of the thyroid receptor (TR) signaling pathway (AID 743066; calls by dose curve)
# [3] = target: Estrogen receptor (Homo sapiens) (UniProt P03372); test: qHTS assay to identify small molecule antagonists of the estrogen receptor alpha (ER-alpha) signaling pathway (AID 743069; active = well fitted curve in the direction sought with a large enough effect in the signal ratio in the repeat runs, not every such curve was filed as active; inconclusive = weak or mixed curves, or effect the other way; inactive = no such curve, though single readings can be large or run the other way; the % refers to the signal ratio)
# Procedure, shortened: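 Antagonist mode: compounds in DMSO were co-added with 17beta-estradiol to ER-alpha-bla HEK293 cells (2% charcoal-stripped serum) and left 18 h at 37C. Reporter inhibition was measured as FRET fluorescence after 2 h LiveBLAzer substrate at room temperature.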
# [4] = qHTS assay to identify small molecule antagonists of the estrogen receptor alpha (ER-alpha) signaling pathway - cell viability counter screen (AID 743074; calls by dose curve;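 also: HEK293 cells carrying ER-alpha-UAS-bla reporter stimulated with 17beta-estradiol; nearly all actives have a fitted effect of over 45% in size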)
# [5] = target: Estrogen receptor (Homo sapiens) (UniProt P03372); test: qHTS assay to identify small molecule agonists of the estrogen receptor alpha (ER-alpha) signaling pathway (AID 743075; calls by dose curve;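 also: HEK293 GripTite cells with ER-alpha and UAS-driven beta-lactamase reporter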; also: potency is read from the fitted curve at half-maximal effect)
# [6] = target: Estrogen receptor (Homo sapiens) (UniProt P03372); test: qHTS assay to identify small molecule agonists of the estrogen receptor alpha (ER-alpha) signaling pathway using the BG1 cell line (AID 743079); conditions: BG1Luc4E2 cells, ERE-luciferase agonist, 22 h; activation: at 70.3 µM (top of the series) unless noted; also: nearly all actives have a fitted effect of over 20% in size; also: potency is read from the fitted curve at half-maximal effect
# [7] = qHTS assay to identify small molecule antagonists of the estrogen receptor alpha (ER-alpha) signaling pathway using the BG1 cell line (AID 743080; calls by dose curve;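 also: BG1 cells stimulated with 17beta-estradiol alongside compound; nearly all actives have a fitted effect of over 25% in size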)
# Procedure, shortened: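 Seeding, 24 h rest, compound transfer from DMSO, 17beta-estradiol addition, 21.5 h incubation, CellTiter-Fluor (30 min, 37 C), then ONE-Glo (30 min, room temperature): this sequence was run on BG1-Luc-4E2 reporter cells.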
# [8] = qHTS assay to identify small molecule antagonists of the estrogen receptor alpha (ER-alpha) signaling pathway using the BG1 cell line - cell viability counter screen (AID 743081);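 also: compound given together with 17beta-estradiol as the ER stimulus; nearly all actives have a fitted effect of over 45% in size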
# Aromatase (Homo sapiens) = Aromatase (Homo sapiens) (UniProt P11511); test: qHTS assay to identify aromatase inhibitors (AID 743083); also: nearly all actives have a fitted effect of over 55% in size
# [9] = qHTS assay to identify aromatase inhibitors - cell viability counter screen (AID 743084);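 also: cells stimulated with testosterone during compound exposure; nearly all actives have a fitted effect of over 55% in size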
# [10] = qHTS assay to identify small molecule that activate the aryl hydrocarbon receptor (AhR) signaling pathway - cell viability counter screen (AID 743086);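 also: HepG2 liver cells carrying the AhR DRE luciferase reporter; nearly all actives have a fitted effect of over 45% in size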
# Procedure, shortened: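 Cytotoxicity counter screen: CellTiter-Fluor signal (30 min, 37 C) in 4000 HepG2 cells/well carrying the DRE-luciferase reporter, following 24 h compound exposure at 37 C.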
# [11] = qHTS assay to identify small molecule antagonists of the peroxisome proliferator-activated receptor gamma (PPARg) signaling pathway - cell viability counter screen (AID 743194); conditions: Potency: co-treated with 50 nM rosiglitazone unless noted; also: nearly all actives have a fitted effect of over 55% in size
# Procedure, shortened: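 Viability was measured as CellTiter-Glo luminescence in GeneBLAzer PPARg UAS-bla HEK293H cells. These cells had been exposed 17 h at 37 C to compounds together with rosiglitazone at 50 nM final, with the beta-lactamase readout taken in the same wells.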
# [12] = qHTS assay for small molecule activators of the heat shock response signaling pathway - cell viability counter screen (AID 743209); also: nearly all actives have a fitted effect of over 50% in size
# Procedure, shortened: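 Compounds dissolved in DMSO were added to overnight-plated HSE-bla HeLa cells and left 5 h at 37 C. Cell viability was quantified by luminescence using CellTiter-Glo.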
# [13] = qHTS assay for small molecule activators of the heat shock response signaling pathway (AID 743210; active = well fitted activation curve with a large enough effect in the signal ratio in the repeat runs, with a control signal flat, not every such curve was filed as active; inconclusive = weak or mixed curves; the % refers to the signal ratio)
# Procedure, shortened: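 Compound exposure lasted 5 h at 37 C in HeLa cells carrying a heat-shock-element-driven beta-lactamase reporter. Read-out: fluorescence intensity after 2.5 h room-temperature loading with LiveBLAzer B/G FRET substrate.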
# [14] = target: Peroxisome proliferator-activated receptor gamma (Homo sapiens) (UniProt P37231); test: qHTS assay to identify small molecule agonists of the peroxisome proliferator-activated receptor gamma (PPARg) signaling pathway (AID 743094; active = well fitted activation curve with a large enough effect in the signal ratio in the repeat runs, not every such curve was filed as active; inconclusive = weak or mixed curves, or effect the other way; inactive = no such curve, though single readings can be large or run the other way; the % refers to the signal ratio)
# Procedure, shortened: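 Agonism was assessed in a beta-lactamase reporter system, HEK293H cells with a stably integrated UAS-bla construct under PPARg control; the 17 h treatment at 37C preceded a 1 h room-temperature FRET substrate read.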
# [15] = target: Peroxisome proliferator-activated receptor gamma (Homo sapiens) (UniProt P37231); test: qHTS assay to identify small molecule antagonists of the peroxisome proliferator-activated receptor gamma (PPARg) signaling pathway (AID 743191; calls by dose curve; also: nearly all actives have a fitted effect of over 30% in size)
# Procedure, shortened: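 Beta-lactamase reporter under UAS control in HEK293H PPARg-bla cells; compound treatment 17 h at 37C. Read-out: fluorescence intensity after 1 h room-temperature incubation with LiveBLAzer B/G FRET substrate.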
# [16] = qHTS assay for small molecule agonists of the antioxidant response element (ARE) signaling pathway (AID 743202; active = well fitted activation curve with a large enough effect in the signal ratio in the repeat runs, not every such curve was filed as active; inconclusive = weak or mixed curves, or effect the other way; inactive = no such curve, though single readings can be large or run the other way; the % refers to the signal ratio)
# Procedure, shortened: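 After 16 hours of compound treatment at 37 C, HepG2 cells with a stably integrated ARE-driven beta-lactamase reporter were loaded 2 hours at room temperature with LiveBLAzer B/G FRET substrate and fluorescence intensity measured.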
# [17] = qHTS assay for small molecule agonists of the antioxidant response element (ARE) signaling pathway - cell viability counter screen (AID 743203; calls by dose curve; also: nearly all actives have a fitted effect of over 55% in size)
# Procedure, shortened: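 ATP content via CellTiter-Glo luminescence served as the viability measure. Cells: ARE-bla HepG2, 2,000 per well. Exposure: 16 hrs, 37C/5% CO2.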
# [18] = target: Aryl hydrocarbon receptor (Homo sapiens) (UniProt P35869); test: qHTS assay to identify small molecule that activate the aryl hydrocarbon receptor (AhR) signaling pathway (AID 743085);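 also: HG2L7.5c1 human HepG2 liver cells with stably integrated DRE-driven firefly reporter; nearly all actives have a fitted effect of over 15% in size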
# Procedure, shortened: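 Steps: seed HepG2-AhR-luc cells; allow 5 h at 37C; pin-transfer test compound or vehicle; incubate 24 h at 37C; add viability dye (30 min, 37C) and read fluorescence; add luciferase substrate (30 min, RT) and read luminescence.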
# Estrogen receptor (Homo sapiens), sequence (P03372 whole entry, looked up): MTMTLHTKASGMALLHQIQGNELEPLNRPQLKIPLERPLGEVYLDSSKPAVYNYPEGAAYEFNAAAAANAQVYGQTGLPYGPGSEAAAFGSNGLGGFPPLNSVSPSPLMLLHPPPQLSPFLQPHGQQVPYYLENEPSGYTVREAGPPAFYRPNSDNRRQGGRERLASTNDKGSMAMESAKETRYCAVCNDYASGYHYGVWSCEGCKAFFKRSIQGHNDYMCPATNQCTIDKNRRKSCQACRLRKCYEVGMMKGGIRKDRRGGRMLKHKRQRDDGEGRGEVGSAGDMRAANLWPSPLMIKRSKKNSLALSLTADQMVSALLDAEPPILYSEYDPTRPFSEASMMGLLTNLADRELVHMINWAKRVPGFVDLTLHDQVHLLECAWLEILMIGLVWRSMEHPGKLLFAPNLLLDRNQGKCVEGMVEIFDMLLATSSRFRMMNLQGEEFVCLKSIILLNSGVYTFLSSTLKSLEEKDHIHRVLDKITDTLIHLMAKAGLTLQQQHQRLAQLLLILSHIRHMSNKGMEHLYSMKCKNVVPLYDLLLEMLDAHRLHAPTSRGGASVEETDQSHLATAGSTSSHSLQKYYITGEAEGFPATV
# Peroxisome proliferator-activated receptor gamma (Homo sapiens), sequence (P37231 whole entry, looked up): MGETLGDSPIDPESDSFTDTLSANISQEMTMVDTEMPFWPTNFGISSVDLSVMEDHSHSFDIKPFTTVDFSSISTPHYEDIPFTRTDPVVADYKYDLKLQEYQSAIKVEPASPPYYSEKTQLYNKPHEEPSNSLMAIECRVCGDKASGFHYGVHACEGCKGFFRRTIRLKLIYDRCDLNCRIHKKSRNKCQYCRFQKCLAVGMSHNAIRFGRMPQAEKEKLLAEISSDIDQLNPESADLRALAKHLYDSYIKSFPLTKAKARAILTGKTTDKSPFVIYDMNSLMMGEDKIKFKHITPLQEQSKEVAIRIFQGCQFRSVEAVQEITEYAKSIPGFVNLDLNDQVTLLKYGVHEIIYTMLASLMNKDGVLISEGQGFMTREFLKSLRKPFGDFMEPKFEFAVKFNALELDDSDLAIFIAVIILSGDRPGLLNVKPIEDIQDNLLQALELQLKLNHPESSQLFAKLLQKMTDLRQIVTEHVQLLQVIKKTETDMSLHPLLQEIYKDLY
# Aromatase (Homo sapiens), sequence (P11511 whole entry, looked up): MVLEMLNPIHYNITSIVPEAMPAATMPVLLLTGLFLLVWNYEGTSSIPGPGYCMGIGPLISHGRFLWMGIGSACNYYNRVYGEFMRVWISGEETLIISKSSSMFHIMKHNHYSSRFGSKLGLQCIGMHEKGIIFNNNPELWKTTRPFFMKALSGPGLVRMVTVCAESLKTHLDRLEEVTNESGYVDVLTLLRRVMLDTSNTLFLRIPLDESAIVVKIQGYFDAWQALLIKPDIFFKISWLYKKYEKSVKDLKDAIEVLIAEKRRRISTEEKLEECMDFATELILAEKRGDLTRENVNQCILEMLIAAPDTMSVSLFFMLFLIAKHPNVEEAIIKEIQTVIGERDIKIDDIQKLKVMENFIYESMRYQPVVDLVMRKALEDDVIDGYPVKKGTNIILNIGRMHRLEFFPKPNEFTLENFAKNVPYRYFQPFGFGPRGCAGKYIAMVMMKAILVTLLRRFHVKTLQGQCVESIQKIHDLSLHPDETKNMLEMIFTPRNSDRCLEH
# Aryl hydrocarbon receptor (Homo sapiens), sequence (P35869 whole entry, looked up): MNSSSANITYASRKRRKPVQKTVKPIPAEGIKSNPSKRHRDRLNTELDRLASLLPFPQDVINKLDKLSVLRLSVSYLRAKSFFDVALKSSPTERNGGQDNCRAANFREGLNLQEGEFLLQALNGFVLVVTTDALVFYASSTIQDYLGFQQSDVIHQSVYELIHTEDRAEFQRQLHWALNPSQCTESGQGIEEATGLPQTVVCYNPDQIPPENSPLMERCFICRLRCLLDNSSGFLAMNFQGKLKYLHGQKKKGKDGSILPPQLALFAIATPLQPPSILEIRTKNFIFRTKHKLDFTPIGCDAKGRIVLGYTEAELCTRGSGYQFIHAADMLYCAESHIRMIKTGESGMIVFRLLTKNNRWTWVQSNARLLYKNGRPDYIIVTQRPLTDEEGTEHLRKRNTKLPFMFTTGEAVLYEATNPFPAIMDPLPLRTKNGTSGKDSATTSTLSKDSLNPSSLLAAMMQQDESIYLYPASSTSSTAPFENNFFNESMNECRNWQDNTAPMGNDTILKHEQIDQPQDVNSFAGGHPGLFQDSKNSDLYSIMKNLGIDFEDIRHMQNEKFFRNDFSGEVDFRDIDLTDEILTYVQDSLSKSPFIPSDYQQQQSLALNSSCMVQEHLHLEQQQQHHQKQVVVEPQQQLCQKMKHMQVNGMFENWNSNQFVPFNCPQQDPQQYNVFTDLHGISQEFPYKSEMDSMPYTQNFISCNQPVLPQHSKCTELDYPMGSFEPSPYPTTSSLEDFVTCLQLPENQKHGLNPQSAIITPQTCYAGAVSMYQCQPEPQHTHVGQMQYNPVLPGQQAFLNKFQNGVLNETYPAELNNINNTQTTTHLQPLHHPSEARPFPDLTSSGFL
SMILES,Potency [1],Potency [2],Potency [3],Potency [4],Potency [5],Potency [6],Potency [7],Potency [8],Potency (Aromatase (Homo sapiens)),Potency [9],Potency [10],Potency [11],Potency [12],Potency [13],Potency [14],Potency [15],Potency [16],Potency [17],Potency [18]
CCCCCCCCC(=O)O,inactive,inactive,inactive,inactive,inactive,inactive,inactive,inactive,inactive,inactive,inactive,inactive,inactive,inactive,,,,,
CC(C=O)Cc1ccc(C(C)(C)C)cc1 (configuration not stated),43.3 µM (active),inactive,,inactive,,,,inactive,inactive,inactive,inactive,inactive,inactive,inactive,inactive,inactive,inactive,inactive,
C[Si](C)(C)N[Si](C)(C)C,,inactive,inactive,,86.4 nM [inconclusive] (active) and inactive,inactive,inactive,inactive,inactive,inactive,inactive,,inactive,inactive,inactive,inactive,,,
CC(=O)c1nccs1,,inactive,inactive,inactive,inactive,inactive and 48.6 µM (active),inactive,inactive,inactive,inactive,inactive,,inactive,inactive,inactive,inactive,inactive,,
CCc1cccc(CC)c1N,,inactive,inactive,inactive,inactive,inactive,inactive,inactive,inactive,inactive,inactive,,inactive,inactive,,,inactive,,
COCN(COC)c1nc(N(COC)COC)nc(N(COC)COC)n1,,,inactive,inactive,inactive,inactive,inactive,inactive,inactive,inactive,inactive,,inactive,inactive,inactive,inactive,inactive,inactive,inactive
CC(C)c1ccc(C(C)C)cc1,,inactive,inactive,inactive,inactive,inactive,inactive,inactive,inactive,inactive,inactive,inactive,inactive,inactive,inactive,inactive,,inactive,
CC(=O)Nc1ccc(CC(=O)O)cc1,,,inactive,inactive,inactive,inactive,inactive,inactive,inactive,inactive,inactive,,inactive,inactive,inactive,inactive,inactive,,
OCC(CO)(CO)CO,,inactive,inactive,inactive,inactive,inactive,inactive,inactive,inactive,inactive,inactive,inactive,inactive,inactive,inactive,inactive,inactive,,
CC/C=C(\C(=O)N[C@@H]1C(=O)N2C(C(=O)OCOC(=O)C(C)(C)C)=C(COC(N)=O)CS[C@H]12)c1csc(N)n1,inactive,inactive,,inactive,inactive,inactive,inactive,,inactive,inactive,inactive,inactive,inactive,inactive,inactive,inactive,,inactive,inactive
